According to the supplement of paper PMC10338343:
± gives the standard deviation. Whole data set: some 8,200 sequences, median “pre-steady-state target cleavage rate” near 0.024, cut for the highest 2% near 1.3. Many of the other results were omitted from the sample, so the highest values are more common in it than they were.

System: MIWI (PIWIL1) piRISC loaded with L1MC piRNA (30 nt)
Experiment: pre-steady-state target cleavage rate (min^-1); MIWI and MILI are mouse PIWI proteins and EfPiwi is from a freshwater sponge; tags in brackets are library labels; higher = faster piRNA-guided slicing of the target
Conditions: guide: L1MC piRNA 5'p-UAACUAAAUACUAUGCAAGCUGUAGGUCCU
Protocol: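 Cleave-'n-Seq: a library of target RNAs (target site embedded in constant flanks, ACAGCATTCCGCGTTAGTGATATCCG... 5' flank; DNA-blocked outside the site) at 0.1 nM was incubated with 1 nM active mouse MILI or MIWI piRISC (synthetic 5'-monophosphorylated piRNA guide) with or without 500 nM mouse GTSF1 at 33 °C for 1 min to 16 h. Uncleaved targets were sequenced and normalised to non-target controls, and the pooled three trials were fitted to a burst-and-steady-state model to give the pre-steady-state cleavage rate (min^-1; k3 is constrained to at most 1e-4). Sequence is the target site only; target names encode pairing extent (gX:gY) and contiguous / 1-mismatch / 2-mismatch / bulge geometry. Fits with R² ≤ 0 are excluded.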

[1] = auxiliary factor: 500 nM mouse GTSF1
[2] = auxiliary factor: none (no GTSF1)

Sequence | pre-steady-state target cleavage rate [1] | pre-steady-state target cleavage rate [2]
UCGACCUACAGCUUGCAUAGUAUUAACAAA | 0.401 ± 0.044 | –
AGGACCUACAGCUUGAAUAGUAUUUAGUUA | 1.44 ± 0.059 | 0.0532 ± 0.01
UGGACCUACAGCUUGCAUAGUAUUUAGCUUA | 0.316 ± 0.023 | 0.0288 ± 0.0059
AGGACCUUCAGCUUGCAUAGUAUUUAGUUA | 1.32 ± 0.056 | 0.0842 ± 0.013
AGCAGCUACAGCUUGCAUAGUAUUUAGUUA | 1.37 ± 0.067 | 0.079 ± 0.016
UCCUGGAACAGGUUGCAUAGUAUUUAGAAA | 0.362 ± 0.043 | –
UCCUCCUACAGCUUGCAUAGUAAUUAGAUA | 0.297 ± 0.047 | 0.00556 ± 0.0028
UCCACCUACAGGUUGCAUAGUAUUUAGUAA | 0.866 ± 0.1 | 0.0134 ± 0.0028
AGGACCUACAGCUUGCAUAGUAUAAAGAAA | 0.434 ± 0.077 | –
UCCUGCUACAGCGUGCAUAGUAUUUAGUUA | 1.27 ± 0.074 | 0.0183 ± 0.005
UCGACCUACAGCUUCAUAGUAUUUAGUUA | 1.14 ± 0.042 | 0.0128 ± 0.0025
AGGAGCUACAGGUUGCAUAGUAUUUAGUUA | 1.17 ± 0.075 | 0.0502 ± 0.0084
UGGACCUACAGCUAGCAUAGUAUUUAGUUA | 1.41 ± 0.074 | 0.0334 ± 0.0077
UCCACGUUCAGCUUGCAUAGUAUUUAGUUA | 1.42 ± 0.057 | 0.0658 ± 0.011
UCCUGGAUGAGCUUGCAUUGUAUUUACUUA | 0.0649 ± 0.016 | 0.00906 ± 0.0031
UCGACGAUCAGCUUGCAUAGUAUUUAGUUA | 1.6 ± 0.047 | 0.0826 ± 0.017
UCCAGCUACAGCUUGCAUAGUAUUAAGUUA | 0.558 ± 0.043 | 0.015 ± 0.0026
UCGACCUACAGCUUGCAUAGUAUUUUAGUUA | 1.21 ± 0.053 | 0.0302 ± 0.0073
UCCUGCAACAGGUUGCAUAGUAUUUAGUUA | 1.11 ± 0.085 | 0.0208 ± 0.0052
UCCUGGAUGAGCUUGCAUGGUAUUUAGUUA | 0.743 ± 0.043 | 0.0817 ± 0.02
UCCUCCUACUGCUUGCAUAGUAUUUAGAUA | 0.185 ± 0.024 | 0.0115 ± 0.002
UCCACCUACAGCUUGGAUAGUAUUUAGAUA | 0.319 ± 0.042 | 0.0137 ± 0.0027
UCCACCUACAGCUUGCUUAGUUUUUAGUUA | 0.175 ± 0.017 | 0.0103 ± 0.002
UCCACCUACAGCUUGCAUAGUAUUUAGUUA [g2:g27:cont:t1A] | 0.987 ± 0.051 | 0.0744 ± 0.015
UCGACCUACACCUUGCAUAGUAUUUACUUA | 0.254 ± 0.034 | 0.0244 ± 0.0036
AGGACCAACAGCUUCCAUAGUAUUUAGUUA | 0.0962 ± 0.019 | 0.00538 ± 0.0017
UCCUGCACAGCUUGCAUAGUAUUUAGUUA | 1.34 ± 0.073 | 0.0804 ± 0.018

Sequence | pre-steady-state target cleavage rate [1] | pre-steady-state target cleavage rate [2]
UCGACCUACAGCAUGCAUAGUAUUUAGAUA | 0.538 ± 0.041 | 0.0119 ± 0.004
UGGACCUACAGCUUGCAUACAAUUUAGUAA | 0.00447 ± 0.0027 | –
UCGACCUCAGCUUGCAUAGUAUUUAGUUA | 1.38 ± 0.056 | 0.064 ± 0.013
UCCUGGAUGAGCUUGCAUAGUAUAUUGUUA | 0.165 ± 0.021 | 0.0157 ± 0.004
AGGACCUACACCUUGCAUAGUAUUAAGUUA | 0.627 ± 0.054 | 0.0334 ± 0.0069
UGGACCUACAGCUUGCAUAGUAUAUAGUUA | 0.892 ± 0.062 | 0.0341 ± 0.0087
UCCUGGAUCAGCAUUGCAUAGUAUUUAGUUA | 0.875 ± 0.036 | 0.0165 ± 0.0047
AGGACCUACAGCUUGCAAAGUAUUUAGUUA | 1.26 ± 0.053 | 0.0478 ± 0.0089
AGGACCUACAGCUUGCAUUGUAUUUAGUUA | 0.926 ± 0.04 | 0.0656 ± 0.015
UCCUGGUCCAGCUUGCAUAGUAUUUAGUUA | 0.717 ± 0.055 | 0.0383 ± 0.0079
UCCUGGUACAGCUUGCUUAGUAUUUAGUUA | 0.79 ± 0.037 | 0.0523 ± 0.011
UGGACCUACUGCUUGCAUAGUAUUUAGUUA | 1.46 ± 0.073 | 0.0611 ± 0.0097
UCCUGCUACAGCUUGCAUAGUAUUUUAGUUA | 0.817 ± 0.067 | 0.0107 ± 0.0028
UCCUGGAUCACCAUGCAUAGUAUUUAGUUA | 0.0303 ± 0.0068 | –
UCCUGGAUCAGCUUGCAUAGUAUUUAGUUA [g2:g22:cont:t1A] | 1.36 ± 0.054 | 0.0516 ± 0.0097
UGGACCUACAGCUUGACAUAGUAUUUAGUUA | 0.986 ± 0.1 | 0.00706 ± 0.0031
UCGUCCAACAGCUUGCAUAGUAUUUAGUUA | 1.4 ± 0.044 | 0.0771 ± 0.014
UCCUCCUACAGCUUGCAUAGUAUUUAGAUUA | 0.342 ± 0.031 | 0.0121 ± 0.0024
UGGACCUACAGCUUGCAUAGUAUUUAGUGA | 1.12 ± 0.064 | 0.0575 ± 0.011
UCCUGGAACAGCUUGCAUAGCUAUUUAGUUA | 0.0102 ± 0.0047 | –
UCGAGCUACACCUUGCAUAGUAUUUAGUUA | 1.01 ± 0.046 | 0.0524 ± 0.0089
AGGACCUACAGCUUGGAUAGUAUUUAGUAA | 1.02 ± 0.063 | 0.0552 ± 0.012
UCCUGCUAGAGCUUGCAUAGUAUUUACAAA | 0.186 ± 0.047 | –
UCCACCCACAGCUUGCAUAGUAUUUAGUUA | 0.787 ± 0.052 | 0.0508 ± 0.0088
UCCUGCAACAGCAUGCAUAGUAUUUAGUUA | 1.36 ± 0.087 | 0.0331 ± 0.0088
UCCUGGAUGAGCUUGCUAUGUAUUUAGUUA | 0.00494 ± 0.0027 | 0.00308 ± 0.0029
UGCUGCUACAGCUUGCAUAGUAUUUAGUUA | 1.55 ± 0.058 | 0.0595 ± 0.011

Sequence | pre-steady-state target cleavage rate [1] | pre-steady-state target cleavage rate [2]
UCCACCUACUGCUUGCUUAGUAUUUAGUUA | 0.816 ± 0.029 | 0.0276 ± 0.0058
AGGAGCUACAGCUAGCAUAGUAUUUAGUUA | 1.28 ± 0.076 | 0.0359 ± 0.0079
AGGACCAACAGCUUGCAAAGUAUUUAGUUA | 1.18 ± 0.038 | 0.0503 ± 0.01
ACCACCUACAGCUUGCAUAGUAUUUAGUUA | 1.16 ± 0.056 | 0.0927 ± 0.017
UCGACCUACAGCUUGCAAAGUAUUUAGUAA | 0.99 ± 0.053 | 0.0245 ± 0.0048
AGGACCUACAGCAACCAUAGUAUUUAGUUA | 0.426 ± 0.039 | –
UGUACCUACAGCUUGCAUAGUAUUUAGUUA | 1.34 ± 0.049 | 0.0875 ± 0.013
UCCACGAACAGCUUGCAUAGUAUUUAGAAA | 0.328 ± 0.039 | 0.00702 ± 0.0022
UCGACCUACAGUCUUGCAUAGUAUUUAGUUA | 1.16 ± 0.063 | 0.0611 ± 0.012
UGGACCUACAGCAAGCAUAGUAUUUACAAA | 0.273 ± 0.051 | –
UCGACCCUACAGCUUGCAUAGUAUUUAGUUA | 1.33 ± 0.061 | 0.0734 ± 0.012
UCCACCUUCAGCUUGCAUAGUAUUUAGUUA | 0.933 ± 0.045 | 0.0531 ± 0.0087
AGGACCUACAGCUGGCAUAGUAUUUAGUUA | 1.29 ± 0.057 | 0.0579 ± 0.011
UGGACCUACAGGUUGCAUAGUAUAUAGUUA | 0.549 ± 0.056 | 0.0198 ± 0.0053
UCGACCUACAGCUUUGCAUAGUAUUUAGUUA | 1.4 ± 0.061 | 0.0371 ± 0.0078
UCCUGGAACAGCUAGCAUAGAAUUUAGUUA | 0.209 ± 0.02 | 0.0115 ± 0.0043
UCCUGGAUGUGCUUGGAUACUAUUUAGUUA | 0.031 ± 0.011 | 0.0033 ± 0.0029
AGGACCUACAGCUAGCAUAGUAUUUAGUAA | 0.836 ± 0.073 | 0.0193 ± 0.0066
UGCUCCUACAGCUUGCAUAGUAUUUAGUUA | 1.33 ± 0.047 | 0.0726 ± 0.012
UCCUGGAACAGCUUGCGUAGUAUUUAGUUA | 1.43 ± 0.087 | 0.0397 ± 0.0099
UCCUGCUACAGCUUGCUUAGUAUUUAGUUA | 0.987 ± 0.056 | 0.0337 ± 0.008
UCCUGGAUCAGCUAUGCAUAGUAUUUAGUUA | 1.04 ± 0.073 | 0.0161 ± 0.0043
UCGACCUACAGCUUGCAUAGUAUUAUGUAA | 0.228 ± 0.057 | –
UCCUGGAUGUGCUUGCAUAGUAUUUAUUA | 0.0179 ± 0.0058 | –
UCCUGCUACUCGUUGCAUAGUAUUUACAAA | 0.0303 ± 0.0091 | –
UGGAGCUACAGCUUGCAUUGUAUUUAGUUA | 0.934 ± 0.038 | 0.0337 ± 0.0068
